Assay outcomes from PubChem BioAssay.
Only some compounds are listed: those with a hit (about 21% of all), similar ones and a draw of the others.
DRD3 agonist: agonists of human D3 dopamine receptor. max activation, %. 410,000 compounds, 0.58% hits. P35462. D3R DiscoveRx beta-arrestin cells, luminescence, 90 min. AID 652048; in the data active means max activation above about 30%
Target sequence (P35462 whole entry, looked up): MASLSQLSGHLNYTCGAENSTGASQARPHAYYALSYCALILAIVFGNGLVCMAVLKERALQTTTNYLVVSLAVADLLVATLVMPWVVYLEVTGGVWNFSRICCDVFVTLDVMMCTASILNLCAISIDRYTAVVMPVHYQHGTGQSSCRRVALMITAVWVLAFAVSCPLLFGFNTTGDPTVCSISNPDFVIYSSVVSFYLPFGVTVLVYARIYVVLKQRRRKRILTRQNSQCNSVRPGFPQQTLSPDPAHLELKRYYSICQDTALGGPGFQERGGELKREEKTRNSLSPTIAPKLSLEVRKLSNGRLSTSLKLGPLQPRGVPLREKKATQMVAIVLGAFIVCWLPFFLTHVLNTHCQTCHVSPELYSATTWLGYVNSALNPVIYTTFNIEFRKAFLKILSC
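Agonist-mode cell screen: cells plated at 1500/well and incubated overnight at 37 °C, then exposed to library compounds for 90 min at 37 °C. Detection reagent was added for 30–60 min at room temperature, and luminescence was read.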
DT40 TDP1 no CPT: qHTS for Inhibitors of human tyrosyl-DNA phosphodiesterase 1 (TDP1): qHTS in cells in absence of CPT | Potency, µM (doses to about 46.2 µM), actives largely listed as inhibitors | 420,000 compounds, 15% hits | DT40 Tdp1-/- hTDP1 cells, no CPT, ATP luminescence, 48 h; further: nearly all actives have a fitted effect of over 55% in size
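DT40 Tdp1-/-;hTDP1 cells, no CPT (DMSO vehicle only), 400 cells/well; compounds pin-transferred; ≥48 hr, 37 °C; CellTiter-Glo 30 min RT dark, luminescence read.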
DT40 TDP1 CPT: DT40-hTDP1 cell growth loss with CPT | chicken DT40 Tdp1-/-;hTDP1 cells + 20 nM CPT, ATP luminescence, 48 h | Potency, µM (top dose mostly 46.2 µM), most hits filed as inhibitors | 420,000 compounds, 12% hits | AID 686979; further: nearly all actives have a fitted effect of over 55% in size
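Cell growth measured by CellTiter-Glo luminescence after a minimum 48 h, 37 C compound exposure with 20 nM CPT in Tdp1-knockout DT40 cells stably expressing hTDP1, seeded 400/well; qHTS titration format.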
ClpP mod: qHTS Assay for Activators of ClpP. purified B. subtilis ClpP, FRET peptide cleavage, 20 min. AID 651965, 2013. ATP-dependent Clp protease proteolytic subunit (Bacillus subtilis (strain 168)), P80244. 340,000 compounds, 1.9% hits. Potency, µM (titrated, usually from 57.5 µM); active means well fitted falling curve with a large enough effect; inconclusive means small, poorly fitted or top-dose-only effect; inactive means no such curve, though single readings can be large or run the other way; further: the source files actives as falling curves though it sought activators and does not explain the sign; nearly all actives have a fitted effect of over 65% in size
Target sequence (P80244 whole entry, looked up): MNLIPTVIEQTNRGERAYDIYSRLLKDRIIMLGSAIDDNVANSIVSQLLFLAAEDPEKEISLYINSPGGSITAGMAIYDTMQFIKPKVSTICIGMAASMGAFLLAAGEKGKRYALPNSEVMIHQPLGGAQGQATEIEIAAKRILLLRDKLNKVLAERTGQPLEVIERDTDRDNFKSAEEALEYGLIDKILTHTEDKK
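ClpP 10 microg/mL final, pH 8 Tris/KCl buffer with BSA, glycerol, Tween-20; compound pinned in; FRET-FV substrate; RT 20 min; Ex320/Em430; ΔFRET vs ADEP 5.8 microM, DMSO, no enzyme.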
DRD3 antagonist: D3 dopamine receptor (human) antagonism. max response, negative = inhibition, %. 360,000 compounds, 2.5% hits. AID 652054. P35462. D3R cells, DiscoveRx beta-arrestin luminescence, antagonist mode; active compounds read low; in the data active means max response below about -50%; inconclusive means no clear call, values can overlap the other calls
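Cells plated overnight at 1500 cells/well, then exposed to library compounds with dopamine controls for 90 minutes at 37 degrees C. DiscoveRx reagent added for 30–60 minutes at room temperature; luminescence read, quantitative HTS format.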
IL-1B inflam inh: blocks inflammasome-driven IL-1 beta release. THP-1 LPS/ATP IL-1B secretion, AlphaLISA, 16 h; active compounds read low. activity change, % at 57.5 µM. 360,000 compounds, 4.7% hits; in the data active means activity change below about -50%; inconclusive means mostly about -30% to -49%
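THP-1 cells pretreated 1 hr with compounds (up to 57.5 uM final), then stimulated with LPS (250 ng/mL final) plus ATP (1.25 mM final); secreted IL-1B measured by AlphaLISA after 16 hr, decreased signal indicating inhibition.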
Numbers stand for hits; [ ] = another dose, or the depositor's remark. Unless noted, the call rests on the fitted dose curve; in most records, active means well fitted inhibition curve with a large enough effect; inconclusive means small, poorly fitted or top-dose-only effect; inactive means flat fitted curve, though single readings scatter.

How did COC(=O)c1ccc(CSC2=NC[C@@H]3[C@@H]4C(=O)N(Cc5ccccc5)C(=O)[C@@H]4[C@](C)(C(=O)OC)N23)cc1 do in these assays?
DRD3 agonist: inactive; DT40 TDP1 no CPT: 16µM; DT40 TDP1 CPT: inconclusive; ClpP mod: inactive; DRD3 antagonist: inactive; IL-1B inflam inh: inactive

What do the screens show for `COc1cccc(/C(C)=N/N=C(\C)c2cccc(OC)c2)c1`?
DRD3 agonist: inactive; DT40 TDP1 no CPT: inactive; DT40 TDP1 CPT: inactive; ClpP mod: inactive; DRD3 antagonist: inactive; IL-1B inflam inh: inconclusive

What do the screens show for `CCOC(=O)c1sc(NC(=O)CSc2n[nH]c(-c3ccc(Cl)cc3Cl)n2)c(C#N)c1C`?
DRD3 agonist: inactive; DT40 TDP1 no CPT: 16µM; DT40 TDP1 CPT: inconclusive; ClpP mod: inactive; DRD3 antagonist: inactive; IL-1B inflam inh: inactive

What do the screens show for `CN(C)c1nc2cc3c(cc2cc1CN(CC1CCCO1)C(=O)c1cccc(F)c1)OCO3` (stereo not drawn)?
DT40 TDP1 no CPT: inactive; DT40 TDP1 CPT: inactive[9.04 µM]

How did COc1ccc(Cl)cc1NC(=O)c1nnn(CC(=O)Nc2ccc(C)c(C)c2)c1N do in these assays?
DRD3 agonist: inactive; DT40 TDP1 no CPT: inactive; DT40 TDP1 CPT: inactive; ClpP mod: inactive; DRD3 antagonist: inactive; IL-1B inflam inh: inactive

How did CSc1ccccc1NC(=O)COC(=O)c1cnc(C)cn1 do in these assays?
DRD3 agonist: inactive; DT40 TDP1 no CPT: inactive; DT40 TDP1 CPT: inactive; ClpP mod: inactive; DRD3 antagonist: inactive; IL-1B inflam inh: inactive

How did CC(=O)N1CCN(C(=O)C(=O)Nc2c3c(nn2-c2ccc(Cl)cc2)CSC3)CC1 do in these assays?
DRD3 agonist: inactive; DT40 TDP1 no CPT: inactive; DT40 TDP1 CPT: inactive; ClpP mod: inactive

Results for N#C/C(=C\c1ccc(N2CCOCC2)cc1)c1ccccc1 ?
DRD3 agonist: inactive; DT40 TDP1 no CPT: 15µM; DT40 TDP1 CPT: 21µM; ClpP mod: inactive; DRD3 antagonist: inactive; IL-1B inflam inh: inconclusive

What do the screens show for `COC(=O)c1c(C)oc2ccc(N(C(=O)c3ccncc3)S(=O)(=O)c3c(C)cc(C)cc3C)cc12`?
DRD3 agonist: inactive; DT40 TDP1 no CPT: 1.16µM; DT40 TDP1 CPT: 1.84µM; ClpP mod: inactive

What do the screens show for `COC(=O)c1ccccc1NC(=O)c1cn2c3c(ccc(Cl)c3c1=O)OC(C)C2` (stereo not drawn)?
DRD3 agonist: inactive; DT40 TDP1 no CPT: inactive; DT40 TDP1 CPT: inactive; ClpP mod: inactive

What do the screens show for `Cc1ccc2nc(N(Cc3cccnc3)C(=O)CCS(=O)(=O)c3ccccc3)sc2c1`?
DRD3 agonist: inactive; DT40 TDP1 no CPT: 16µM; DT40 TDP1 CPT: inconclusive; ClpP mod: inactive

What do the screens show for `COC(=O)[C@@H]1CCCN1C(=O)c1cnn(-c2ncc3c(n2)-c2ccccc2CCC3)c1C1CC1`?
DT40 TDP1 no CPT: 16µM; DT40 TDP1 CPT: inconclusive

What do the screens show for `Cc1ccc(NC(=O)CSCC(=O)Nc2ccccc2N2CCCCC2)cc1`?
DRD3 agonist: inactive; DT40 TDP1 no CPT: inconclusive; DT40 TDP1 CPT: inconclusive; ClpP mod: inactive; DRD3 antagonist: inactive; IL-1B inflam inh: -62.9

How did COc1cccc(OC)c1C(=O)Nc1sc2c(c1C#N)CCC2 do in these assays?
DRD3 agonist: inactive; DT40 TDP1 no CPT: inactive; DT40 TDP1 CPT: inactive; ClpP mod: inactive; DRD3 antagonist: inactive; IL-1B inflam inh: inactive

Results for Cc1cc(OCCN2CCCCC2)nc2ccccc12 ?
DRD3 agonist: inactive; DT40 TDP1 no CPT: inconclusive; DT40 TDP1 CPT: inactive; ClpP mod: inactive; DRD3 antagonist: inactive; IL-1B inflam inh: inactive

How did Cc1ccc(O)c(NC(=S)NC(=O)/C=C/c2ccco2)c1 do in these assays?
DRD3 agonist: inactive; DT40 TDP1 no CPT: 6.5µM; DT40 TDP1 CPT: 7.3µM; DRD3 antagonist: inactive; IL-1B inflam inh: inactive

How did O=C(NNC(=S)NC(=O)c1ccccc1)c1ccc(O)cc1 do in these assays?
DRD3 agonist: inactive; DT40 TDP1 no CPT: 9.2µM; DT40 TDP1 CPT: 16µM; ClpP mod: inactive; DRD3 antagonist: inactive; IL-1B inflam inh: inactive

What do the screens show for `CCCCCn1c(=O)[nH]c2cc(C(=O)NC(C)CC)ccc2c1=O` (stereo not drawn)?
DRD3 agonist: inactive; DT40 TDP1 no CPT: inactive; DT40 TDP1 CPT: inactive; ClpP mod: inactive

How did COc1ccc(C(=O)OCc2csc(C)n2)c(O)c1 do in these assays?
DRD3 agonist: inactive; DT40 TDP1 no CPT: inactive; DT40 TDP1 CPT: inactive; ClpP mod: inactive; DRD3 antagonist: inactive; IL-1B inflam inh: inactive

What do the screens show for `COc1ccccc1N1CCN(C(=O)c2cc3ccc4ccc(C)[nH]c4c3n2)CC1`?
DRD3 agonist: inactive; DT40 TDP1 no CPT: 20.6µM; DT40 TDP1 CPT: inconclusive; ClpP mod: inactive

What do the screens show for `Cc1cc(C)cc(C(=O)NC(=S)Nc2ccc(Cc3ccncc3)cc2)c1`?
DRD3 agonist: inactive; DT40 TDP1 no CPT: 29µM; DT40 TDP1 CPT: inconclusive; ClpP mod: inactive; DRD3 antagonist: inconclusive; IL-1B inflam inh: inconclusive

How did O=[N+]([O-])c1ccc(N2CCC(=NOCc3ccc(Cl)cc3)CC2)cc1 do in these assays?
DRD3 agonist: inactive; DT40 TDP1 no CPT: 10.3µM; DT40 TDP1 CPT: 20.6µM; ClpP mod: inactive; DRD3 antagonist: inactive; IL-1B inflam inh: inconclusive

What do the screens show for `COC(=O)CSc1[nH]c2ccccc2c1[N+](=O)[O-]`?
DRD3 agonist: inactive; DT40 TDP1 no CPT: inactive; DT40 TDP1 CPT: 18µM; ClpP mod: inactive; DRD3 antagonist: inconclusive; IL-1B inflam inh: inactive

What do the screens show for `COCCN(C(=O)Cc1cccs1)C(C(=O)NC1CCCC1)c1cc(OC)c(OC)c(OC)c1` (stereo not drawn)?
DRD3 agonist: inactive; DT40 TDP1 no CPT: inactive; DT40 TDP1 CPT: inactive; DRD3 antagonist: inactive; IL-1B inflam inh: inactive

Results for C[C@@]12C(=O)Nc3cc(F)ccc3C(=O)N1[C@H]1c3ccccc3OC[C@@H]1[C@@H]2c1ccccc1 ?
DRD3 agonist: inactive; DT40 TDP1 no CPT: inconclusive; DT40 TDP1 CPT: inconclusive; ClpP mod: inactive; DRD3 antagonist: inactive; IL-1B inflam inh: -75
